Test results as given in publication PMC5540273 (PLoS ONE, 2017).

Key:
Settings in all cases: concentration: 1 μM, replicates: in singlicate; n = 1
[1] = tested on: DAPK1
[2] = tested on: DAPK2
[3] = tested on: DAPK3
[4] = tested on: T1, DCAMKL1
T1 construct: gene DCLK1

[5] = tested on: T2, DCAMKL2
T2 construct: gene DCLK2

[6] = tested on: T3, DCAMKL3
T3 construct: gene DCLK3

[7] = tested on: DDR1
[8] = tested on: DDR2
[9] = tested on: T4, DLK
T4 construct: gene MAP3K12

[10] = tested on: T5, DMPK2
T5 construct: gene CDC42BPG
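Also: KINOMEscan kinase panel screen.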

SMILES	%Inh [1]	%Inh [2]	%Inh [3]	%Inh [4]	%Inh [5]	%Inh [6]	%Inh [7]	%Inh [8]	%Inh [9]	%Inh [10]
O=C(NCCNc1ccnc(Nc2ccc(F)cc2)n1)c1cc2ccccc2s1 [GSK1379874]	0%	0%	0%	0%	0%	0%	0%	1%	33%	0%
[2H]C([2H])(c1cccc(C(F)(F)F)c1C)n1ccn2c(=O)nc(N3CCOCC3)cc12 [GSK2336394]	26%	0%	6%	8%	18%	21%	0%	0%	10%	0%
CCc1ccnc(/C=C/c2n[nH]c3cc(Sc4ccccc4C(=O)NC)ccc23)c1	17%	0%	0%	0%	0%	8%	0%	13%	30%	0%
O=c1cc(N2CCOCC2)nc2n(Cc3cccc(C(F)(F)F)c3)ccn12 [GSK2297543]	0%	9%	10%	21%	10%	0%	0%	2%	0%	0%
N#Cc1ccc(-c2cc(-c3c[nH]nc3-c3ccccn3)ccn2)cc1 [GW693028]	0%	0%	16%	8%	17%	0%	0%	1%	40%	0%
COc1cc2ncn(-c3cc(OCc4sccc4Cl)c(C(N)=O)s3)c2cc1OC [GSK448459]	12%	2%	36%	5%	4%	0%	0%	12%	32%	0%
O=C(NCCNc1ccnc(Nc2ccc(F)cc2)n1)Nc1ccccc1F [GSK1379880]	0%	0%	9%	19%	0%	24%	29%	18%	0%	0%
Cc1nnc(-c2ccc3occ(-c4ccc(C(C)O)cc4)c3c2)o1 (stereo not drawn)	7%	0%	0%	13%	12%	11%	12%	12%	0%	3%
Cc1cn2c(=O)cc(N3CCOCC3)nc2n1Cc1cccc(Cl)c1Cl [GSK2334006]	13%	19%	22%	0%	0%	0%	30%	14%	21%	15%
CCCCCc1nc2c(N)ncnc2n1CCCCC [SKF-97255]	0%	0%	0%	23%	0%	5%	0%	21%	0%	0%
c1ccc(-c2cc(-c3c[nH]nc3-c3ccccn3)ccn2)cc1 [GW576604]	8%	0%	22%	0%	23%	12%	0%	24%	26%	0%
Cn1ccc2ncnc(Oc3ccc(NC(=O)Nc4ccncc4)c(Cl)c3)c21	0%	0%	0%	13%	0%	0%	35%	34%	0%	0%
Cc1ccc(NC(=O)c2ccnc(N3CCN(C)CC3)c2)cc1-c1ccc(C(=O)NCC2CC2)cc1 [GW775604]	5%	0%	0%	0%	15%	0%	77%	59%	0%	0%
COc1ccc(S(=O)(=O)NC2CCN(c3cc(C)nc(Nc4cccc(C#N)c4)n3)CC2)cc1.O=C(O)C(F)(F)F [GSK1653539]	0%	0%	23%	0%	0%	34%	0%	9%	0%	0%
NS(=O)(=O)CCc1cccc(Nc2nccc(-c3c(-c4cccc(NC(=O)c5c(F)cccc5F)c4)nn4ccccc34)n2)c1 [GSK336735]	0%	0%	0%	13%	23%	15%	100%	94.9%	59%	100%
O=C(Nc1cccc(-c2nn3ncccc3c2-c2ccnc(Nc3cccc(C(F)(F)F)c3)n2)c1)c1c(F)cccc1F [GSK299495]	0%	0%	1%	13%	0%	4%	100%	56%	41%	92.6%
COc1cc(Nc2nccc(N3CCC(NC(=O)c4cccc(NC(C)=O)c4)C3)n2)cc(OC)c1OC (stereo not drawn) [GSK1379754]	0%	8%	19%	8%	21%	0%	0%	4%	62%	0%
Cc1cccc(-c2nc(Nc3ccc4ncsc4c3)c3ccccc3n2)n1 [GW867588]	0%	0%	23%	0%	7%	0%	0%	35%	0%	9%
CN1c2ccc(NCc3ccc(F)cc3)cc2-c2c(cnn2C)S1(=O)=O	3%	12%	15%	16%	25%	9%	0%	31%	0%	0%
Cc1cccc(-c2nc(-c3ccc(S(C)(=O)=O)cc3)sc2-c2ccncc2)c1	4%	0%	0%	0%	0%	0%	0%	9%	0%	53%
Cc1c(Cn2c(C)nn3c(=O)cc(N4CCOC(C)C4)nc23)cccc1C(F)(F)F (stereo not drawn) [GSK2344444]	2%	0%	0%	0%	0%	21%	14%	0%	0%	0%
O=c1cc(N2CCOCC2)nc2n(Cc3cccc(Cl)c3Cl)c(C3CC3)nn12 [GSK2358994]	26%	12%	6%	0%	7%	17%	21%	0%	0%	0%
COc1cc2c(cc1OC[C@@H](O)CO)ncc1c3ccc(C#N)cc3[nH]c21	6%	6%	13%	0%	0%	34%	0%	0%	65%	0%
Cc1cccc(Cn2ccn3c(=O)cc(N4CCOCC4)nc23)c1 [GSK2297542]	9%	5%	0%	21%	14%	28%	0%	6%	49%	16%
O=C(NCCCN1CCOCC1)c1cccc(Nc2nccc(Nc3ccc(Oc4ccccc4)cc3)n2)c1 [GW663929]	48%	35%	81%	38%	0%	3%	35%	50%	13%	16%
COc1ccc(Nc2nccc(N3CCC(NC(=O)Nc4cc(C)ccc4C)C3)n2)cc1 (stereo not drawn) [GSK1379741]	0%	0%	10%	0%	0%	4%	23%	0%	0%	0%
O=C(Nc1n[nH]c2cc(-c3cccc(F)c3)ccc12)C1CC1 [SB-735464]	1%	11%	0%	11%	0%	0%	4%	8%	0%	0%
O=C1Cc2cc(Nc3nc(NCc4cccc(S(=O)(=O)C(F)(F)F)c4)ncc3C(F)(F)F)ccc2N1	0%	0%	0%	15%	0%	12%	0%	11%	33%	19%
NCC(NC(=O)c1cc(-c2cn[nH]c2)c(-c2ccnc3[nH]ccc23)s1)c1ccccc1.O=C(O)C(F)(F)F.O=C(O)C(F)(F)F (stereo not drawn) [GSK1325775]	71%	37%	87%	6%	0%	0%	0%	43%	37%	89%
NS(=O)(=O)c1cccc(-c2ccc3nccc(-c4cccc(S(N)(=O)=O)c4)c3c2)c1 [GW867253]	0%	0%	2%	9%	0%	0%	0%	23%	9%	0%
